Bioassay records: PubChem BioAssay, Sanford-Burnham Center for Chemical Genomics
SENP8 block-1 – blocks the human protease SENP8; purified SENP8, Z-RLRGG-aminoluciferin cleavage, luminescence; Q96LD8; inhibition, % at 10 µM; 1.2% of 330,000 active; in the data active = inhibition above about 50%
SENP7 inh – blocks the human protease SENP7; Q9BQF6; recombinant SENP7, Z-RLRGG-aminoluciferin luminescence, 40 min; inhibition, % at 5 µM; 1.5% of 330,000 active; AID 434973;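 active = inhibition above about 50% at the single test dose, limit read from the data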;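 also: plate controls were DMSO with enzyme for no effect and no enzyme buffer wells for full effect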
SENP6 block – SENP6 protease inhibition; Recombinant SENP6 catalytic domain, aminoluciferin luminescence; 1.8% of 330,000 active; Q9GZR1; AID 2599; inhibition, % at 10 µM;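 active = inhibition above about 50% at the single tested dose, limit read from the data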;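 also: plate controls were DMSO wells with enzyme for no effect and DMSO wells lacking enzyme for full effect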
Target sequence (Q9GZR1 628-1112 limits assumed): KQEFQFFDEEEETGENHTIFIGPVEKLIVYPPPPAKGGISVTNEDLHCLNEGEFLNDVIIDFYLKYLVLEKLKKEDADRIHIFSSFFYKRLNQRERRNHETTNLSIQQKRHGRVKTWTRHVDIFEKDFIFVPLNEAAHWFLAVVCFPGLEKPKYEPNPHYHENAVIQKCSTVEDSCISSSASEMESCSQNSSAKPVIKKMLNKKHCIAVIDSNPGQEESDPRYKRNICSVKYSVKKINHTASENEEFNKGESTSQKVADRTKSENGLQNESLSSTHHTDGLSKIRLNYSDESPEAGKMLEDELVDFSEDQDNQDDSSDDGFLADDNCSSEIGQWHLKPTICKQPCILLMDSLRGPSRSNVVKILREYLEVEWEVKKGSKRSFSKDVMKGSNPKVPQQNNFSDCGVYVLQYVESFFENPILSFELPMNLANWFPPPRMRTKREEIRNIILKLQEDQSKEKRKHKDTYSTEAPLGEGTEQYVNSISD
C8 TRAIL sens – caspase-8 TRAIL sensitization; NB7+C8 cells + TRAIL, ATPlite viability luminescence; inhibition (viability loss, TRAIL sensitization), % at 10 µM; 1% of 360,000 active;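 active = compounds causing at least 50% loss of cell viability in the single-dose screen, relative to plate controls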
SENP8 block-2 – SENP8 (human) protease inhibition; Q96LD8; recombinant SENP8, Nedd8 substrate fluorescence; inhibition, % at 20 µM; 0.64% of 360,000 active; AID 602440; in the data active = inhibition mostly above about 40%, no sharp cut-off; inactive = mostly below about 27%
PPC-1+TRAIL kill – PPC-1 cancer cell killing with TRAIL present. PPC-1 cells + TRAIL, ATPLite viability luminescence. 0.41% of 220,000 active. cell killing (% activity), % at 4 µM or 5 µM;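 active = cell killing above 50% in the first pass at 4 µM, then a duplicate retest at 5 µM averaging 50% or more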;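 also: plate controls were cells with TRAIL plus DMSO for no effect and medium-only wells lacking cells for full effect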
SENP8 confirm – confirmation of human SENP8 protease inhibitors; inhibition, % at 12.5 µM; 40% of 6,200 active; shares compounds with SENP7 inh; AID 488912; Recombinant SENP8, Z-RLRGG-aminoluciferin luminescence, 60 min;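 active = mean inhibition across replicates above about 50%, limit read from the data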
SENP6 confirm – human SENP6 inhibition, confirmed | shares compounds with SENP7 inh | inhibition, % at 12.5 µM | recombinant SENP6, Z-RLRGG-aminoluciferin luminescence | 58% of 6,200 active
SENP7 confirm – confirmation of human SENP7 protease inhibitors; shares compounds with SENP7 inh; recombinant SENP7, Z-RLRGG-aminoluciferin luminescence, 40 min; inhibition, % at 12.5 µM; AID 488917; 69% of 6,200 active
Casp3 SENP sel – inhibits human caspase-3 in SENP selectivity test; shares compounds with SENP7 inh; purified caspase-3, Z-DEVD-aminoluciferin luminescence, 60 min; inhibition, % at 12.5 µM; 60% of 6,200 active; AID 488918;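 active = mean inhibition above about 50%, limit read from the data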;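 also: plate controls were enzyme with DMSO for no effect and wells without caspase-3 for full effect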
SENP luc ctr – interferes with luciferase luminescence in SENP counter-screen; shares compounds with SENP7 inh; Pre-incubated SENP8/Z-RLRGG-aminoluciferin, luciferase luminescence interference; inhibition, % at 12.5 µM; 39% of 6,200 active; AID 488919;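 active = mean inhibition above about 50% when retested at one dose, limit read from the data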;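 also: plate controls were DMSO wells with completed reaction for no effect and substrate without enzyme for full effect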
* marks the source's active call; other numbers are inactive results; nt = no result given. A selection: hits, their analogues and other compounds. The true share with any hit is near 3%.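 The calls were made as follows, unless noted: active = mean inhibition above about 50% in the one-dose retest (limit read from the data); inactive = the rest.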

SMILES | SENP8 block-1 | SENP7 inh | SENP6 block | C8 TRAIL sens | SENP8 block-2 | PPC-1+TRAIL kill | SENP8 confirm | SENP6 confirm | SENP7 confirm | Casp3 SENP sel | SENP luc ctr
COc1ccc2oc(=O)c(C(=O)Nc3ccccc3O)cc2c1 | 75* | 95* | 77* | 25 | 32 | 14 | 61* | 78* | 94* | 74* | 21
COC(=O)CCc1c(C)c(C(=O)c2cc(F)c(F)c(F)c2F)c2ccccn12 | 28 | 4 | 77* | -7 | -30 | 11 | 8 | 7 | -9 | -3 | -3
Nc1nonc1C(=O)OCC(=O)c1ccc(Cl)cc1 | -2 | -1 | -7 | -14 | 0 | 0 | nt | nt | nt | nt | nt
Cc1ccc(/C=c2/sc3n(c2=O)CCCN=3)o1 | 2 | 0 | 2 | -11 | -4 | 24 | nt | nt | nt | nt | nt
NC(=O)c1ccccc1NC(=O)c1ccc2c(c1)OCO2 | 57* | 70* | 70* | 32 | -11 | nt | -22 | 52* | 88* | 81* | 39
COc1ccc(NC(=O)n2ncc3c(C)cccc32)cc1 | 72* | 61* | 74* | 45 | 33 | nt | 84* | 83* | 95* | 63* | 73*
O=C(NC(=S)Nc1cccc(CO)c1)c1ccc(-c2ccccc2)cc1 | 27 | 10 | 56* | -1 | 6 | -10 | 6 | -2 | 15 | 4 | -1
Cc1ccc(N(CC(=O)NC(C)(C)C)C(=O)CCC(=O)Nc2nccs2)c(C)c1 | -1 | 4 | -3 | -3 | 13 | nt | nt | nt | nt | nt | nt
N/C(=N\OC(=O)Nc1ccccc1)c1ncc(C(F)(F)F)cc1Cl | 29 | 7 | 50* | -2 | 20 | -4 | 52* | 47 | 77* | 69* | 57*
O=C1/C(=C\c2ccccc2)SC(=S)N1CCC(=O)N1CCCCC1CCO (stereo unspecified) | -1 | 0 | 16 | 4 | 9 | nt | nt | nt | nt | nt | nt
CCOc1ccc(NC(=O)Nc2cccnc2)cc1 | 22 | 58* | 60* | 58* | 18 | 49 | 22 | 24 | 75* | 74* | 47
COc1ccc(NC(=O)c2cc(F)cc(F)c2)cc1Cl | -9 | 24 | 13 | -3 | 5 | 7 | nt | nt | nt | nt | nt
COC(=O)[C@@]1(Cc2ccc(F)cc2)[C@H]2c3cc(C(=O)N4CCCC4)n(C)c3C[C@H]2CN1C(=O)c1ccccc1 | nt | nt | nt | 20 | 14 | nt | nt | nt | nt | nt | nt
Cn1c(/C(C#N)=C/c2ccc(O)cc2)nc2ccccc21 | 23 | 12 | 53* | 4 | -411 | 11 | 50* | 41 | 65* | nt | 16
O=C(O)c1cccnc1Nc1ccc(Cl)cc1 | 56* | 21 | 66* | 32 | 18 | -1 | 72* | 70* | 85* | 72* | 74*
COc1ccc(-c2cc(-c3ccc(Cl)cc3)n[nH]2)c(O)c1 | 64* | 64* | 70* | 18 | 19 | nt | 25 | 48 | 87* | 14 | 66*
O=C(C1CC1)N1CCC(c2nc(-c3ccc(S(=O)(=O)N4CCCC4)cc3)no2)CC1 | -4 | 84* | 10 | 10 | 14 | -4 | 9 | 10 | -1 | -6 | -9
CC1CN(C(=O)c2cc(S(=O)(=O)N3CCCCC3)ccc2Cl)CC(C)O1 (stereo unspecified) | 5 | -3 | 4 | -3 | 5 | nt | nt | nt | nt | nt | nt
CC1CCC(NC(=O)COC(=O)CSc2ccc(C(N)=O)cc2[N+](=O)[O-])CC1 (stereo unspecified) | -6 | -12 | -15 | 12 | -29 | nt | nt | nt | nt | nt | nt
Nc1c(C(=O)NCc2ccco2)c2nc3ccccc3nc2n1CCc1ccccc1F | 40 | 34 | 51* | -4 | -300 | 19 | 2 | 6 | -9 | 2 | -2
Cc1ccc(O)c(-c2cc(-c3cccc(F)c3)n[nH]2)c1 | 5 | 16 | -10 | 25 | 4 | 27 | nt | nt | nt | nt | nt
O=C(c1cc(-c2ccccc2Cl)on1)N1CCCC1 | 57* | 63* | 72* | 41 | 9 | nt | 9 | 64* | 90* | 78* | 66*
